# PubChem BioAssay (EPA / NIEHS)
# Where “and” joins values, the source holds several entries; their conditions need not be identical. Equal entries are not always repeated. Records with an inconclusive call do not appear. Calls of active or inactive are those of the source. The calls were made as follows, unless noted: active = hit-call score of the fitted dose curve at least 0.9, where 1 is the maximum; inactive = score below 0.9.
# What was measured:
# [1] = CCTE_Deisenroth_5AR_NBTE_donor: CCTE's 5alpha-reductase NanoBRET Target Engagement Assay […], Deisenroth Lab (AID 2284319); conditions: actives raise or lower the signal
# Procedure, shortened: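 In this secondary endpoint, donor luminescence from SRD5A2-NanoLuc in transfected HEK293T flags artifacts. Test chemical (10 nM - 29.9 uM) is present five hours, tracer the last two; mock-tracer wells run plate-matched; data fitted bidirectionally against DMSO.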
# [2] = CCTE_Deisenroth_5AR_NBTE_acceptor: CCTE's 5alpha-reductase NanoBRET Target Engagement Assay - Autofluorescence Screen, Deisenroth Lab (AID 2284321); conditions: actives raise or lower the signal;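 also: compound fluorescence in the acceptor channel under 460 nm excitation flags autofluorescence artifacts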
# Procedure, shortened: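 HEK293T cell-based NanoBRET assay read 5 h after dosing; this acceptor channel serves as an autofluorescence artifact screen. Chemicals at nominal 100 uM were scanned in three independent runs (n=3), excitation 460 nm. Fitting was bidirectional versus DMSO baseline.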
# [3] = tested on: SRD5A2 (gene 6716); experiment: CCTE_Deisenroth_5AR_NBTE_ratio: CCTE's 5alpha-reductase NanoBRET Target Engagement Assay - Ratio, Deisenroth Lab (AID 2284322); conditions: actives raise or lower the signal
# Procedure, shortened: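 HEK293T transiently expressing SRD5A2-NanoLuc; cells exposed to chemical (8-point, 10 nM - 29.9 uM) for 5 h total, testosterone tracer added for final 2 h. NanoBRET acceptor/donor ratio (650/460 nm), bidirectional fit vs DMSO.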
# [4] = CCTE_Padilla_ZF_Score.Craniofacial: CCTE's 144 Hour Post-fertilization zebrafish Assay Score for Craniofacial Malformation, Padilla Lab (AID 2284405)
# Procedure, shortened: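 Wild-type zebrafish embryos (with chorions), one per well in 10% Hanks', were dosed at 6–8 hpf in sealed plates and kept at 26C. They were rinsed at 5 dpf. At 6 dpf two blinded assessors scored craniofacial malformations by brightfield stereomicroscopy.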
# [5] = CCTE_Padilla_ZF_Score.Edema: CCTE's 144 Hour Post-fertilization zebrafish Assay Score for Edema Malformation, Padilla Lab (AID 2284406)
# Procedure, shortened: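 Wild-type zebrafish embryos, one per well in Hanks' solution, dosed at 6-8 hpf, sealed and reared at 26C on a 14:10 h cycle; rinsed on 5 dpf. At 6 dpf, blinded assessors scored edema by stereomicroscopy.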
# [6] = CCTE_Padilla_ZF_Score.Spine: CCTE's 144 Hour Post-fertilization zebrafish Assay Score for Spine Malformation, Padilla Lab (AID 2284407)
# Procedure, shortened: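 Wild-type zebrafish embryos, one per well in Hanks' solution, dosed at 6–8 hpf in sealed plates at 26C, 14:10 h light:dark; rinsed at 5 dpf. Two blinded assessors scored spinal defects by stereomicroscopy at 6 dpf; fitted versus DMSO.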
# [7] = CCTE_Padilla_ZF_Score.Swim_bladder: CCTE's 144 Hour Post-fertilization zebrafish Assay Score for Swim Bladder Malformation, Padilla Lab (AID 2284408)
# Procedure, shortened: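 Wild-type zebrafish embryos, one per well in 10% Hanks', dosed at 6–8 hpf, sealed, reared at 26C and rinsed at 5 dpf. Blinded assessors scored uninflated swim bladder by stereomicroscopy at 6 dpf, relative to DMSO.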
# [8] = CCTE_Mundy_HCI_iCellGluta_NOG_NeuriteLength: CCTE's Neurite Outgrowth Assay in iCellGluta cells for Neurite Length, Mundy Lab (AID 2284318; active = hit-call score of the fitted dose curve at least 0.9, where 1 is the maximum)
# Procedure, shortened: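 Automated high-content imaging of betaIII-tubulin (Alexa Fluor-488) and Hoechst-stained cells gave neurite length, normalized to the DMSO baseline.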
# [9] = TAMU_PeakParms_SingleDonor1434_Asystole: Texas A&M University (TAMU) 1.5-hr Human Induced Pluripotent Stem Cell (iPSC)-derived Cardiomyocytes Calcium (Ca+2) Flux Assay for Cardiotoxicity: Asystole (quiescence of beating) (AID 2284328; active = hit-call score of the fitted dose curve at least 0.9, where 1 is the maximum)
# Procedure, shortened: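 Human iPSC-derived cardiomyocytes (donor 1434) were exposed to 0.2, 1, 10 and 100 uM compound in 0.5% DMSO for 90 min at 37C. Ca2+-dye fluorescence gave average peak frequency; POD is EC95, a 95% beat-rate drop versus DMSO.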
# [10] = CCTE_Mundy_HCI_iCellGluta_NOG_NeuronCount: CCTE's Neurite Outgrowth Assay in iCellGluta cells for Neuron Count, Mundy Lab (AID 2284340; active = hit-call score of the fitted dose curve at least 0.9, where 1 is the maximum;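 also: cells fixed about 48 h after compound addition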)
# Procedure, shortened: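 Neuron count read by automated high-content imaging of Hoechst 33342 and betaIII-tubulin/Alexa Fluor-488 labelling in human iPSC glutamatergic neurons. Activity fitted relative to DMSO.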
# [11] = CCTE_Mundy_HCI_iCellGluta_NOG_NeuriteCount: CCTE's Neurite Outgrowth Assay in iCellGluta cells for Neurite Count, Mundy Lab (AID 2284342; active = hit-call score of the fitted dose curve at least 0.9, where 1 is the maximum;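 also: chemical exposure about 48 hours starting 2 hours after plating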)
# [12] = IUF_NPC2-5_viability_120hr: Viability Assessment at 120 hours in the Leibniz Research Institute for Environmental Medicine (IUF) Neural Progenitor Cell Migration and Differentiation Assay (NPC2-5) (AID 2284312)
# Procedure, shortened: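 Human fetal (GW 16-19) neural progenitor spheres of 0.3 mm were plated on poly-D-lysine/laminin in N2 differentiation medium and exposed from day 0 for 120 h, with half-medium refresh at day 3. Viability was read as alamar blue resazurin-to-resorufin fluorescence against DMSO.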
# [13] = IUF_NPC1_cytotoxicity_72hr: Cytotoxicity Assessment at 72 hours in the Leibniz Research Institute for Environmental Medicine (IUF) Neural Progenitor Cell Proliferation Assay (NPC1) (AID 2284332; active = hit-call score of the fitted dose curve at least 0.9, where 1 is the maximum;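 also: rising LDH signal means more cytotoxicity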)
# Procedure, shortened: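 Human fetal neural progenitor spheres (0.3 mm) in EGF/FGF proliferation medium, 37C, exposed 72 h without renewal. LDH release in supernatant read by resorufin fluorescence; gain of signal scored relative to dynamic range.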
# [14] = tested on: TTR (gene 7276); experiment: CCTE_GLTED_hTTR_0.5uM: CCTE's human Transthyretin (hTTR) Inhibition Assay, with 0.5uM TTR, Great Lakes Toxicology and Ecology Division (GLTED) Lab (AID 2284320)
# Procedure, shortened: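 Cell-free displacement assay in which human TTR at 0.5 uM was incubated with test chemical for 2 h. Displacement of the ANSA probe was read by fluorescence at 380 nm excitation/475 nm emission. Loss of signal was fitted in the positive direction versus DMSO.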
# [15] = tested on: SERPINA7 (gene 6906); experiment: CCTE_GLTED_hTBG: CCTE's human Thyroxine-binding Globulin (TBG) Inhibition Assay, Great Lakes Toxicology and Ecology Division (GLTED) Lab (AID 2284343; active = hit-call score of the fitted dose curve at least 0.9, where 1 is the maximum;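 also: active chemicals lower fluorescence versus DMSO baseline by displacing probe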)
# Procedure, shortened: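 Human TBG incubated 2 h with test chemical; displacement of ANSA probe read by fluorescence, 380 nm excitation/475 nm emission. Loss of signal relative to DMSO.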
# [16] = tested on: IYD (gene 389434); experiment: CCTE_GLTED_hIYD: CCTE's human Iodotyrosine Deiodinase (xIYD) Inhibition Assay, Great Lakes Toxicology and Ecology Division (GLTED) Lab (AID 2284317; active = hit-call score of the fitted dose curve at least 0.9, where 1 is the maximum;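 also: cell-free human IYD enzyme made in baculovirus insect cells; iodide freed from monoiodotyrosine measured by cerium arsenite color change at 420 nm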)
# Procedure, shortened: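 hIYD: baculovirus-expressed human IYD deiodinated monoiodotyrosine for 3 h with test chemical; free iodide was measured by Sandell-Kolthoff absorbance at 420 nm and normalized to MNT and DMSO/NaOH controls.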
smiles,measurement,setting,value
CCCO[Si](OCCC)(OCCC)OCCC,outcome,[1],inactive
same,outcome,[2],inactive
same,outcome,[3],inactive
O=C(c1ccc(OCCN2CCCCC2)cc1)c1c(-c2ccc(O)cc2)sc2cc(O)ccc12,AC50,[1],50 µM (active)
same,AC50,[2],50 µM (active)
same,AC50,[3],19.1 µM (active)
OCC(F)(OC(F)(F)C(F)(OC(F)(F)C(F)(F)C(F)(F)F)C(F)(F)F)C(F)(F)F (stereo not drawn),AC50,[4],34.8 µM (active)
same,outcome,[5],inactive
same,outcome,[6],inactive
same,outcome,[7],inactive
C=C(F)C(=O)OC(C(F)(F)F)C(F)(F)F,outcome,[4],inactive
same,outcome,[5],inactive
same,outcome,[6],inactive
same,outcome,[7],inactive
N#CCCNCCC#N,outcome,[8],inactive
same,outcome,[9],inactive
same,outcome,[10],inactive
same,outcome,[11],inactive
CNC(=C[N+](=O)[O-])NCCSCc1ccc(CN(C)C)o1,outcome,[9],inactive
N[C@@H](CCC(=O)O)C(=O)O,outcome,[12],inactive
same,outcome,[8],inactive
same,outcome,[13],inactive
same,outcome,[10],inactive
same,outcome,[11],inactive
O=C(O)C(F)(F)OC(F)(F)C(F)(F)OC(F)(F)C(F)(F)C(F)(F)C(F)(F)F,AC50,[14],0.712 µM (active)
same,outcome,[4],inactive
same,outcome,[5],inactive
same,outcome,[6],inactive
same,outcome,[7],inactive
CCCCC(CC)COC(=O)COc1ccc(Cl)cc1C (stereo not drawn),outcome,[12],inactive
same,AC50,[8],33.4 µM (active)
same,outcome,[13],inactive
same,AC50,[10],39 µM (active)
same,AC50,[11],32.2 µM (active)
O=C(O)C(F)(F)C(F)(F)C(F)(F)C(F)(F)C(F)(F)C(F)(F)C(F)(F)C(F)F,AC50,[14],0.53 µM (active)
same,AC50,[15],73.1 µM (active)
same,outcome,[4],inactive
same,outcome,[5],inactive
same,outcome,[6],inactive
same,outcome,[7],inactive
CCCCCCOc1ccc(O)cc1,AC50,[15],33.7 µM (active)
CCCCCCCCOC(=O)c1ccc(O)cc1,AC50,[16],39.6 µM (active)
same,AC50,[15],7.24 µM (active)
CC/C(=C(\c1ccccc1)c1ccc(OCCN(C)C)cc1)c1ccccc1,AC50,[16],55.8 µM (active) and 31.5 µM (active)
same,AC50,[1],67.4 µM (active)
same,AC50,[2],64 µM (active)
same,AC50,[3],76.6 µM (active)
same,outcome,[9],inactive
